Compound activity as filed in PubChem BioAssay.
The sample as a whole holds a higher share of hits than the screen did.
TTR transcr act: TTR transcription activators in neuroblastoma reporter cells, primary screen, cell-based, luminescence, SH-SY5Y, TTR promoter Gaussia luciferase; 100% = recombinant luciferase protein wells; activation, % at 16.7 µM; actives 1.3% (n = 92,000);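 active = activation above the mean of all tested compounds plus 3 SD, cut at about 9.5% in these data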;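 note: cells exposed to compounds for one day before reading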
HuH7 TTR inh: TTR promoter reporter inhibitors in hepatoma cells, counter-screen for TTR transcription activator project, cell-based, luminescence, HuH7 hepatoma; inhibition, % at 16.7 µM; actives 4% (n = 1,100); HuH7 TTR promoter-Gaussia luciferase reporter; AID 1117279, 2014; shares compounds with TTR transcr act;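 active = average inhibition above the solvent-only control wells' mean plus 3 SD, cut at about 15% in these data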;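 note: inhibitors lower well luminescence so higher value means more inhibition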
TTR act confirm: TTR transcription activators, retest, confirmation, cell-based, luminescence, SH-SY5Y, triplicate | shares compounds with TTR transcr act | 1,100 tested, under 10 active | SHSY5Y TTR promoter Gaussia luciferase; 100% = purified Lucia enzyme wells, no cells | AID 1117280, 2014 | activation, % at 16.7 µM;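 active = mean activation above a set limit taken from the earlier primary screen, cut at about 11% in these data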
A number is an active result; . = inactive.

SMILES | TTR transcr act | others
O=C(NCc1ccccc1Cl)NC(=O)c1ccccc1 | .
COC(=O)c1ccc(CN2C(=O)c3ccccc3C2=O)o1 | .
Cc1oc(-c2ccccc2)cc1C(=O)NC1CCN(Cc2ccccc2)CC1 | 9.8 | HuH7 TTR inh=.;TTR act confirm=.
C=CCOC(=O)C1=C(C)NC(C)=C(C(=O)OCC=C)C1c1ccco1 | .
COc1cc(C(=S)N2CCCC2)ccc1O | .
COC(=O)[C@]12C[C@H](CC(=O)N3CCN(C(=O)c4ccco4)CC3)C(=O)N(Cc3ccco3)C1=C[C@H](C1CCCC1)O[C@@H]2C | .
O=C(NCCN1CCOCC1)c1cc(-c2ccco2)on1 | .
Cc1ccccc1OCCn1c(C)nc2ccccc21 | .
O=C(CNC(=O)c1[nH]cnc1C(=O)NC(c1ccccc1)c1ccccc1)OCc1ccccc1 | 11 | HuH7 TTR inh=.;TTR act confirm=.
O=C1CCC2(CCC(c3ccccc3)CC2)N1CC[C@@H](O)c1ccccc1 (stereo partly drawn) | .
C#CCOc1ccc(CNC[C@H]2O[C@@H](n3cnc4c(N)ncnc43)[C@H](O)[C@@H]2O)cc1 | .
CC(C)Cc1cc(C(=O)NCCCN2CCOCC2)no1 | 11.2 | HuH7 TTR inh=.;TTR act confirm=.
COCCn1c(Cc2ccccc2)nnc1SCC(=O)NC1CCCCC1 | .
O=C(NCc1ccco1)C(c1ccccc1)N(CC1CCCO1)C(=O)Cn1nnc2ccccc21 (stereo not drawn) | .
COC(=O)c1cnc(NNC(=O)c2ccc([N+](=O)[O-])cc2)nc1C(F)(F)F | .
O=C(NCCN1CCOCC1)c1cc(-c2ccc(F)cc2)on1 | .
CC(C)=CCN1CCN(Cc2ccc3nsnc3c2)CC1CCO (stereo not drawn) | .
Cc1cc([N+](=O)[O-])ccc1P(=O)(O)c1ccc([N+](=O)[O-])cc1C | .
COc1ccc(Cn2ccc3ccc(-c4ccc5ccn(Cc6cccc(F)c6)c5c4)cc32)cc1 | .
C[C@@H]1CCN(C2CC2)S(=O)(=O)c2ccc(N3CCC[C@H]3CO)cc2O1 | .
CC1(C(=O)Nc2ccc3ccccc3c2)CCC(=O)N1C1CCN(Cc2ccccc2)CC1 (stereo not drawn) | .
O=S(=O)(Nc1ncccn1)c1ccc(-n2cnnn2)cc1 | .
CCCCCCC/C=C(\C)[C@@H](O)[C@@H](C)C(=O)N1CCC[C@@H]1C(=O)O | .
c1ccc2cc(Cn3ccc4ccc(-c5ccc6ccn(Cc7ccc8ccccc8c7)c6c5)cc43)ccc2c1 | .
CCOC(=O)CC1C(=O)NCCN1C(=O)Nc1ccccc1 (stereo not drawn) | 18 | HuH7 TTR inh=.;TTR act confirm=.
SMILES | TTR transcr act | others
Cc1cccc(C)c1NC(=O)c1ccc(OCc2c(C)noc2C)cc1 | .
Cc1ccccc1-c1nc(CSc2nc3c(c(=O)[nH]2)CCC3)c(C)o1 | .
COC(=O)[C@]12C[C@H](CC(=O)NCc3ccccc3)C(=O)N(Cc3cccc4ccccc34)C1=C[C@H](C(C)C)O[C@@H]2C1CC1 | .
Nc1nc2ccccc2n1S(=O)(=O)c1ccc(Cl)cc1 | .
C[C@H]1[C@@H](OC(=O)NCc2ccc(C(F)(F)F)cc2)CC[C@@]23CCCN2C(=O)CCC[C@@H]13 | .
Nc1sccc1C(=O)c1ccccc1 | 9.9 | HuH7 TTR inh=.;TTR act confirm=.
CCOC(=O)Cn1c(=O)sc2ccccc21 | 17.3 | HuH7 TTR inh=.;TTR act confirm=.
Cc1ccccc1N1C(=O)C(Cc2ccc(F)cc2)S/C1=C(\C#N)C(N)=O (stereo not drawn) | .
CCCn1c(=N)n(CC(=O)c2cccs2)c2ccccc21 | .
CC(C)(C)c1ccc(-c2csc(N3CCC(C(N)=O)CC3)n2)cc1 | .
Cc1cc(C(=O)NCCCN2CCOCC2)n(-c2ccccc2)n1 | 17.5 | HuH7 TTR inh=.;TTR act confirm=.
COc1ccc(-c2nc(-c3ccncc3)no2)cc1OC | .
COc1cc(C(=O)NC(C)c2cccc3ccccc23)cc(OC)c1OC (stereo not drawn) | 18.4 | HuH7 TTR inh=.;TTR act confirm=.
O=C(CSc1ccc2c(c1)OCCO2)Nc1cccnc1 | .
O=C(O)CCCc1nc2ccccc2s1 | .
CCC(CO)Oc1cc(NCc2ccncc2)c2ncn(C(C)C)c2c1 (stereo not drawn) | .
Cc1cccc(C)c1NC(=O)c1ccc(-c2cc(F)ccc2F)o1 | .
O=C(OCC#CCSc1nnc(-c2cc3ccccc3cc2O)o1)c1ccc(F)cc1 | .
COc1cc(C(=O)NC(=S)Nc2ccc3ccccc3c2)cc(OC)c1OC | .
CCCCC#CC(CC)NCc1ccc(OC)cc1OC (stereo not drawn) | .
CC(=O)NC(C)(c1ccccc1)c1nc(/C=C/c2ccccc2)cs1 (stereo not drawn) | .
COc1ccc(CN[C@@H]2CC[C@@]34CCCN3C(=O)CCC[C@H]4C2)cc1 | .
O=c1cc(CN2CCN(c3ccccc3)CC2)c2ccccc2o1 | .
Cc1ccc(C(=O)NCCCc2ccccc2)s1 | 67.3 | HuH7 TTR inh=.;TTR act confirm=.
COc1ccc(-c2noc(-c3ccoc3C)n2)cc1OC | .
SMILES | TTR transcr act | others
CCCCn1nc2cc(C(=O)NCCc3cccs3)ccc2c1OCC | .
O=C(COC(=O)C1CC(=O)N(c2ccc3c(c2)OCCO3)C1)Nc1ccc2c(c1)CCC2 (stereo not drawn) | 11 | HuH7 TTR inh=.;TTR act confirm=.
Cc1ccccc1CN1C(=O)C(O)(CC(=O)c2ccncc2)c2ccccc21 (stereo not drawn) | .
CCOc1cc2c(C)cc(=O)oc2cc1Cl | .
C#CCOCCOCCOCCNc1nc(N2CCOCC2)nc(N2CCN(C(=O)[C@H](CCCCN)n3cc([C@@H](N)CO)nn3)CC2)n1 | .
COc1cc(/C=C/C(=O)OCC(=O)NCCC2=CCCCC2)cc(OC)c1OC | 10 | HuH7 TTR inh=.;TTR act confirm=.
O=C(Nc1ccc(NC(=O)c2ccccc2Cl)c(Cl)c1)c1ccccn1 | .
O=C(OCC#CCSc1nnc(-c2cccc3ncccc23)o1)c1ccc(F)cc1 | .
O=C(COC(=O)CNC(=O)c1ccco1)Nc1ccc(Cl)cn1 | .
Cn1ccsc1=NC(=O)c1ccccc1OC(F)F | .
CCOc1ccccc1NC(=O)CCC(=O)Nc1ccccc1OCC | .
COC(=O)[C@]12C[C@H](CC(=O)NCCC(C)C)C(=O)N(Cc3cccc4ccccc34)C1=C[C@H](C1CCCC1)O[C@@H]2C | .
C[C@@H]1CN([C@@H](C)CO)C(=O)c2cccc(NC(=O)Nc3cccc4ccccc34)c2O[C@H]1CN(C)S(=O)(=O)c1ccc2c(c1)OCCO2 | .
O=C(Nc1ccccc1)NC1CCCCCCC1 | .
CN1C(=O)C(=O)N2C(=C[C@]3(c4c[nH]c5ccccc45)c4ccccc4N[C@H]23)C1=O | .
